PI5P4K alpha inh – blocks human PI5P4K alpha kinase activity | P48426 | max response, % | hit rate 1.2% among 330,000 | PI5P4Kalpha enzyme, ADP-Glo luminescence, 60 min; hits give low values | AID 652105; active = max response of -50% or lower; inconclusive = between -30% and -50%; inactive = -30% or higher; also: value at the top dose of about 77 µM
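Controls without substrate or without enzyme flank wells where PI5P4Kalpha converts substrate using 5 microM ATP (final). Incubation lasts 60 minutes at room temperature; ADP formed is read by ADP-Glo luminescence.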
Pol kappa inh-1 – DNA polymerase kappa (human) inhibition; hit rate 0.53% among 400,000; Potency, µM (titrated, usually from 107 µM), usual class: inhibitors; purified Pol kappa, fluorescent DNA synthesis assay, 10 min; Q9UBT6
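Pol kappa 10 nM + cpd, 15 min RT; start w/ substrate 50 nM final; fluorescence kinetic read, 0 and 10 min. Neg ctrl: buffer, no enzyme.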
Pol iota inh – DNA polymerase iota (human) inhibition | Q9UNA4 | Pol iota fluorescent replication assay, 10 min | Potency, µM (highest dose often 115 µM), usual class: inhibitors | hit rate 1% among 390,000
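Fluorescent replication assay read twice, at 0 min and 10 min after adding 50 nM (final) substrate. Enzyme (10 nM) and compounds were first incubated 15 min at room temperature; enzyme-free buffer wells were negative controls.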
Pol beta inh – blocks human DNA polymerase beta activity | P06746 | Pol beta primer extension/strand displacement, fluorescence kinetic | Potency, µM (doses to about 114 µM), most hits filed as inhibitors | hit rate 1.3% among 340,000
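Human Pol beta at 10 nM; strand-displacement substrate 50 nM final. Compound exposure 15 min at room temperature before start, reaction 10 min at room temperature.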
12-LOX inh – blocks human arachidonate 12S-lipoxygenase; P18054; purified 12hLO, xylenol orange hydroperoxide absorbance; Potency, µM (series often up to 108 µM), hits mostly inhibitors; hit rate 1.1% among 580,000; AID 1671190
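Purified human 12hLO (150 nM final) in 25 mM Hepes, 0.01% Triton X-100, pH 7.0 was preincubated 15 min at room temperature with compound. Then 40 uM arachidonic acid was added, 30 min. Hydroperoxide was read by Fe-XO absorbance ratio 573/405 nm.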
Pol eta inh-1 – inhibitors of human DNA polymerase eta. Q9Y253. recombinant Pol eta, fluorescent DNA replication assay. Potency, µM (titrated, usually from 114 µM), usual class: inhibitors. hit rate 1.2% among 390,000
Target sequence (Q9Y253 whole entry, looked up): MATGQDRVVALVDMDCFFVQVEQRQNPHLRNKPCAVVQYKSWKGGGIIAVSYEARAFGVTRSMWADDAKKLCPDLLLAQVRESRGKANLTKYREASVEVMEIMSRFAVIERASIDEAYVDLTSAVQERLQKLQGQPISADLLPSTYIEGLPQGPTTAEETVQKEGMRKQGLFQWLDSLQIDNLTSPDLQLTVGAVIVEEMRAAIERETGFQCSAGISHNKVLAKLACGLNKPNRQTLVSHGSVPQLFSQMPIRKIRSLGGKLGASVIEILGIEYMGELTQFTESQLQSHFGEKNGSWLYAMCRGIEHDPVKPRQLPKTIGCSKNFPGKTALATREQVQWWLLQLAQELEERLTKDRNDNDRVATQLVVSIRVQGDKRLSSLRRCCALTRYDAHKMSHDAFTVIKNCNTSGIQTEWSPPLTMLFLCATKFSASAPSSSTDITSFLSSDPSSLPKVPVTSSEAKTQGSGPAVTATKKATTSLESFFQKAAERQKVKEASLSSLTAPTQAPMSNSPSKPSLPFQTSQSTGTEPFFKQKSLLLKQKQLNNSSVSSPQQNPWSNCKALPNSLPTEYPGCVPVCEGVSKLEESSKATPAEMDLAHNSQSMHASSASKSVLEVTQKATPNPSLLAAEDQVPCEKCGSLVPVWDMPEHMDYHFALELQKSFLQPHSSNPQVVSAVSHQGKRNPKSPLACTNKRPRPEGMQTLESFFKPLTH
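Pol eta at 10 nM preincubated with compounds 15 min at room temperature; reaction started with fluorescent substrate (50 nM final) and read kinetically at 0 and 10 min.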
GALK inh confirm – galactokinase (human) inhibition, confirmation; AID 2015; shares compounds with Pol eta inh-1; hit rate 70% among 150; purified GALK, Kinase-Glo ATP depletion luminescence; Potency, µM (doses to about 115 µM), usual class: inhibitors
GALK redox cs – counter-screen for GALK inhibitors: redox cycling H2O2 generation. shares compounds with Pol eta inh-1. Phenol red-HRP H2O2 redox cycling, absorbance 600 nm. Potency, µM (series often up to 115 µM), usual class: inhibitors. hit rate 40% among 150. AID 2035
HEK293 viability – reduces HEK-293 cell viability in GALK counter-screen | shares compounds with Pol eta inh-1 | HEK-293 viability, ATP luminescence (CellTiter-Glo), 24/48 h | Potency, µM (doses to about 46.1 µM), most hits filed as inhibitors | hit rate 10% among 170 | AID 2547
Pol kappa inh-2 – confirmation of human DNA polymerase kappa inhibitors | shares compounds with Pol eta inh-1 | purified Pol-kappa, fluorescent strand-displacement substrate | Potency, µM, hits mostly inhibitors | hit rate 76% among 920 | AID 720501
Pol eta inh-2 – Pol eta (human) inhibition, cherry-pick confirmation; Potency, µM, actives largely listed as inhibitors; hit rate 64% among 2,600; Pol eta primer extension, TAMRA/BHQ fluorescence, 10 min; shares compounds with Pol eta inh-1
Numbers stand for hits; – = inactive; ? = inconclusive; · = no result shown; ! = repeats disagree. An excerpt weighted towards active compounds, which were near 2.9% of everything screened. Unless noted, calls follow the shape of the dose curve; as a rule, active = well fitted curve in the direction sought with a large enough effect; inconclusive = small, poorly fitted or top-dose-only effect, or another doubt; inactive = no such curve, though single readings can be large; an effect the other way counts as inactive or inconclusive.

SMILES	PI5P4K alpha inh	Pol kappa inh-1	Pol iota inh	Pol beta inh	12-LOX inh	Pol eta inh-1	Pol eta inh-2	others
COc1ccc(-c2cc3c(=O)n(CCNC(=O)c4ccc(N(C)C)cc4)ccn3n2)cc1	·	·	·	·	–	·	·
NC(=S)NN=C1c2cc(Cl)ccc2-c2c1cc(Cl)cc2[N+](=O)[O-]	–	–	–	·	·	–	·
O=C(O)c1cc(N/N=C/c2ccc(N3CCOCC3)cc2)ccc1Cl	–	?	?	?	–	50µM	85
O=C(Nc1nc(-c2ccccn2)cs1)c1cc2ccccc2o1	–	–	–	–	–	–	·
CC(C)Cc1nn2c(=O)cc(COC(=O)c3ccc(NC(=O)C4CCCCC4)cc3)nc2s1	·	–	–	–	–	–	·
COc1ccc(CCN(C)c2ccc(C(N)=O)cc2[N+](=O)[O-])cc1OC	–	–	–	–	–	–	·
CC(C)(O)CCCC(C)(O)c1ccc(C(=O)O)cc1O (centres undefined)	–	?	35µM	40µM	–	10µM	60
O=C(O)CCCN1C(=O)/C(=C\C(Cl)=C\c2ccccc2)SC1=S	–	?	?	?	–	10µM	24	Pol kappa inh-2=38
CC(/C=C1\SC(=S)N(NS(=O)(=O)c2ccc(C)cc2)C1=O)=C\c1ccccc1	?	–	?	40µM	16µM	40µM	?
Cc1cc(C(=O)COC(=O)c2cc(Cl)c(O)c(Cl)c2)c(C)n1C	-64	79µM	20µM	·	–	16µM	?
CCc1c(C)sc(NC(=O)CC#N)c1C#N	·	?	45µM	?	?	22µM	?
O=C(O)CC(C(=O)O)N1C(=O)/C(=C/c2ccc(-c3nc4ccccc4s3)o2)SC1=S (centres undefined)	–	4.5µM	1µM	10µM	16µM	2.8µM	30
O=C1NN(c2cccc(Br)c2)C(=O)/C1=C/c1ccc(-c2cc([N+](=O)[O-])ccc2O)o1	-86	79µM	?	?	·	10µM	30
CCN(CC(=O)Nc1ccccc1C(F)(F)F)C(=O)CCc1nc2sc3c(c2c(=O)[nH]1)CCCC3	?	?	28µM	·	?	16µM	?
Cc1ccccc1OCC(=O)N/N=C/c1sc(=O)n(Cc2cccc(C(=O)O)c2)c1Cl	–	–	?	?	–	?	?
N#C/C(=C\c1ccc(-c2ccc(Cl)c(C(=O)O)c2)o1)c1nc2ccccc2[nH]1	·	–	22µM	?	–	22µM	60
CN(Cc1ccsc1)C(=O)c1cccs1	·	·	·	·	–	·	·
CCCCn1c(N2CCN(CC(N)=O)CC2)nc2c1c(=O)[nH]c(=O)n2C	·	·	·	·	–	·	·
Cc1cccc(-c2n[nH]c(=S)n2/N=C/C=C/c2ccco2)c1	?	45µM	13µM	?	25µM	79µM	?
CC(=O)N1CCN(c2oc(/C=C/c3ccccc3Cl)nc2C#N)CC1	·	·	·	·	–	·	·
COc1ccc2occ(CC(=O)Nc3ccc(S(=O)(=O)Nc4nc(C)cc(C)n4)cc3)c2c1	·	?	79µM	28µM	–	25µM	?	Pol kappa inh-2=42
COc1cc(/C=C2\SC(=S)N(NS(=O)(=O)c3ccc(C)cc3)C2=O)ccc1O	-68	?	40µM	40µM	?	?	·	Pol kappa inh-2=?
COC(=O)c1ccc(CCc2cc(O)ccc2O)cc1	?	–	–	·	·	–	·
COc1cccc(CNC(=O)c2ncoc2-c2cccc(Cl)c2)c1	·	·	·	·	–	·	·
O=C1C2CC=C(Cl)CC2C(=O)N1CCc1c[nH]c2ccccc12 (centres undefined)	·	–	?	–	–	–	·
SMILES	PI5P4K alpha inh	Pol kappa inh-1	Pol iota inh	Pol beta inh	12-LOX inh	Pol eta inh-1	Pol eta inh-2	others
CCOc1ccc2[nH]c3c(NCCC(C)C)ncnc3c2c1	–	–	–	?	–	–	·
CC(=O)NCc1ccc(C(=O)COC(=O)COc2ccccc2)s1	–	?	45µM	·	–	22µM	76
N#CCSc1nnc(SCC#N)s1	-75	?	?	?	–	20µM	76
CC(=O)C(Sc1nc(N(C)C)nc(N(C)C)n1)C(=O)Nc1ccccc1 (centres undefined)	–	–	–	–	–	–	·
N#C/C(=C\c1ccc(-c2ccc(C(=O)O)cc2)o1)c1nc2ccccc2[nH]1	?	?	32µM	?	?	28µM	34	Pol kappa inh-2=13
Cc1ccc(C(=O)Nc2nc(-c3ccco3)c(-c3ccco3)s2)o1	?	–	?	·	?	14µM	60	Pol kappa inh-2=15
CCCCn1c(=O)[nH]c(=O)c2c1nc(-c1ccsc1)n2Cc1ccccc1	–	–	–	–	–	?	·
CCOC(=O)C1CCCN(C(=O)c2cc(F)cc(F)c2)CC1 (centres undefined)	–	·	·	·	–	·	·
COc1cccc(NC(=O)Cn2cc(S(=O)(=O)N3CCCC3)c(S(=O)(=O)N3CCCC3)c2)c1	·	–	?	?	–	89µM	?	Pol kappa inh-2=38
Cc1c(C(=O)Nc2ccc(S(=O)(=O)Nc3ncccn3)cc2)oc2ccccc12	–	?	?	·	–	28µM	43
CC(CN1CCCCC1)C(=O)O (centres undefined)	·	·	·	·	–	·	·
CN(CCc1ccccn1)c1ccc(-c2nc(COc3ccccc3)no2)cn1	·	·	·	·	–	·	·
COCCN(CCOC)C(=O)COc1cc2oc(=O)cc(-c3ccccc3)c2cc1Cl	·	·	·	·	–	·	·
O=C(Cn1cc(C2CCCNC2)nn1)N1CCCC1 (centres undefined)	·	·	·	·	–	·	·
CC(=O)Nc1cccc(-c2nc3cc(Cl)ccc3o2)c1	·	·	·	·	–	·	·
COC(=O)c1c(NC(=O)Cc2cccs2)sc2c1CCCC2	?	?	45µM	?	–	14µM	?
Cc1cc(NC(=O)CN2CCc3ccccc3C2)nc2c1c(=O)oc1ccccc12	–	–	–	–	–	–	·
COc1ccc(/C=N/Nc2ncnc3c2[nH]c2ccccc23)c(OC)c1OC	–	–	?	?	–	?	·
COc1cc(CN(C(=O)c2cc(NC(C)=O)cc(NC(C)=O)c2)C2CC2)ccc1OC(F)F	·	·	·	·	–	·	·
